# Screening data deposited in PubChem by The Scripps Research Institute Molecular Screening Center.
# Sampled rows, rich in hits. Any-hit rate of the full collection: about 1.1%.
# HTR5A ag ctr: counter-screen for OPRM1-OPRD1 agonists: human HTR5A agonism; HTR5A agonist assay, luminescence, cell-based; activation, % at 9.3 µM; 0.61% of 340,000 active; in the data active = activation mostly above about 9.5%, no sharp cut-off; inactive = mostly below about 7.6%
# Target sequence (P47898 whole entry, looked up): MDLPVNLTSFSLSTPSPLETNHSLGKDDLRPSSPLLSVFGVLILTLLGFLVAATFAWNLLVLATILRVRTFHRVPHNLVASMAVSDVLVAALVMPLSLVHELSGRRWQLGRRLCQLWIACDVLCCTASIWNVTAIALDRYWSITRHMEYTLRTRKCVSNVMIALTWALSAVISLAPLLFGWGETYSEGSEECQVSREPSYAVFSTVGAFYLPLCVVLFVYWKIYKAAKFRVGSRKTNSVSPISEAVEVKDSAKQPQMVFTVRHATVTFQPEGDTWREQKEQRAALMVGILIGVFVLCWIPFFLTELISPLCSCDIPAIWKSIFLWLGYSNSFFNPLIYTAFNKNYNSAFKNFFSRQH
# MOR-DOR inv ag: inverse agonists of human mu-delta opioid receptor heterodimerization; P35372+P41143; cell-based MOR-DOR heterodimer luminescence, inverse agonism; inhibition, % at 9.3 µM; 0.21% of 340,000 active; in the data active = inhibition above about 22%, passing the limit was not always enough
# HTR5A inv ctr: HTR5A inverse agonism, opioid heterodimer counter-screen | P47898 | HTR5A cell line, luminescence | inhibition, % at 9.3 µM | 0.083% of 340,000 active | AID 504634; in the data active = inhibition mostly above about 23%, no sharp cut-off; inactive = mostly below about 18%
# MOR-DOR ag: OPRM1-OPRD1 heterodimerization agonism | 0.3% of 340,000 active | cells, luminescence | P35372+P41143 | activation, % at 9.3 µM; in the data active = activation above about 18%
# Numbers stand for hits; - = inactive.
SMILES,HTR5A ag ctr,MOR-DOR inv ag,HTR5A inv ctr,MOR-DOR ag
Cc1c(Cl)sn(-c2ccc(Cl)cc2)c1=O,19,-,-,36
CN(C)c1ccc(C(=O)NCC2CCCO2)cc1 (stereo not given),-,-,-,-
O=c1cc(C(F)(F)F)nc(SCc2cccnc2)[nH]1,-,-,-,-
O=C(NCC(=O)N1CCN(S(=O)(=O)c2ccccc2F)CC1)c1ccc2c(c1)OCO2,12,-,-,-
NC(=S)N/N=C/c1ccc(-c2cc(Cl)c(Cl)cc2Cl)o1,12,-,-,-
CCCCCCN(C(=O)CCl)c1ccccc1,64,-,-,53
Cc1cc(CNC(=O)COc2ccc(F)cc2)c2ccccc2n1,11,-,-,-
Cc1cccc(C(=O)O/N=C2\CCCc3ccccc32)c1,12.5,-,-,-
CC(C)(C)OC(=O)NCc1ccc(NC(=O)c2nc[nH]c2C(=O)N[C@@H](Cc2ccccc2)C(=O)OCc2ccccc2)cc1,25,-,-,41
S=C(Nc1ccccc1Cl)NC1CCN(Cc2ccccc2)CC1,-,-,-,-
Cc1ccc(C(=O)N2CCOCC2)cc1S(=O)(=O)N1CCCCC1,-,-,-,-
Cc1c(CCOC(=O)CC23CC4CC(CC(C)(C4)C2)C3)sc[n+]1CC(=O)c1ccccc1,13.3,-,-,-
O=C(CCCCCn1c(=S)[nH]c2ccc(N3CCOCC3)cc2c1=O)NCc1ccc(Cl)cc1,13,-,-,-
Cc1occc1C(=O)N/N=C/c1ccc(OCc2ccccc2)cc1,-,-,-,-
COc1ccccc1NC(=O)COC(=O)c1cc2c(s1)CCC2,-,-,-,-
O=C(CCl)N1N=C(c2ccco2)CC1c1cccs1 (stereo not given),-,-,-,-
Cc1ccccc1NC(=O)CC1C(=O)Nc2ccccc2N1CC(=O)N(C)C1CCS(=O)(=O)C1 (stereo not given),-,-,-,-
COc1ccc(NC(=O)N2CCCC(c3nc(-c4ccc(OC)cc4)no3)C2)cc1 (stereo not given),-,-,-,-
COc1cc2c(cc1OC)C(c1ccc(-c3ccc(Cl)c(Cl)c3)o1)=NCC2,11,-,-,-
O=c1cc(CSc2nnc(NC3CCCCC3)s2)nc2sccn12,-,-,-,-
CCN(c1ccccc1)S(=O)(=O)c1ccc2c(c1)CCCN2C(C)=O,11,-,-,-
CSCC[C@H](NC(=O)C1=NN(c2c(F)c(F)cc(F)c2F)C(=O)CC1)c1nc2ccccc2[nH]1,-,-,-,-
CC1(C)CC(=O)c2cc3c(N)c(C(=O)NCc4ccccc4)sc3nc2C1,11,-,-,-
COc1ccc(-c2cc(-c3c(O)c(OC)c4occc4c3OC)[nH]n2)cc1OC,-,-,-,-
COc1ccccc1CNS(=O)(=O)c1ccc(-n2cnnn2)c(OC)c1,-,-,-,-
SMILES,HTR5A ag ctr,MOR-DOR inv ag,HTR5A inv ctr,MOR-DOR ag
CCOC(=O)c1[nH]c(C)c(C(=O)Nc2ccc(C)c(C)c2)c1C,13,-,-,-
Cc1nc2sc(C(=O)OC(C)C)c(N)c2c(C)c1C,8.8,-,-,-
N#CC(=C=[N-])c1nc2ccccc2nc1-[n+]1cccc(NC(=O)c2ccccc2)c1,-,-,-,-
COC(=O)c1c(NC(=O)CCC(=O)O)sc2c1CCCCC2,13.7,-,-,-
O=C(c1ccccc1Cl)N1CCC(N2CCC(C(=O)N3CCCC3)CC2)CC1,13,-,-,-
CC(=O)Nc1ccc(NC(=O)CCCN2C(=O)c3ccccc3C2=O)cc1,9.8,-,-,-
COc1cc(OC)c(OC)cc1/C=C1\CC(C)C/C(=C\c2cc(OC)c(OC)cc2OC)C1=O (stereo not given),-,-,-,-
CN(CC(=O)Nc1c(Cl)cccc1Cl)C(=O)c1ccc(-n2cncn2)c([N+](=O)[O-])c1,11,-,-,-
O=C(COc1ccccc1)Nc1ccc(CSc2ccccc2)cc1,12,-,-,-
COc1ccc(-c2nn(-c3ccccc3C)cc2CNCCc2cnc[nH]2)cc1F,-,-,-,-
COc1ccc(-c2c(NC(=O)c3ccco3)oc3c(C)cccc3c2=O)cc1,-,-,-,-
Cc1nn(-c2ccccc2)c(N)c1N=Nc1ccccc1,-,-,-,-
Cc1ccc(S(=O)(=O)N2CCOC2CNC(=O)C(=O)NCCCN2CCOCC2)cc1 (stereo not given),-,-,-,-
Cc1ccc(S(=O)(=O)N2CCN(C(=O)CNC(=O)c3ccc(Cl)cc3)CC2)cc1,-,-,-,-
Cc1cc(C)c(C#N)c(SCC(O)CS(=O)(=O)Cc2ccccc2)n1 (stereo not given),12,-,-,-
COc1ccc(C(=O)c2no[n+]([O-])c2C(=O)c2ccc(OC)cc2)cc1,26,-,-,40
COc1ccc(C2Nc3ccccc3C(=O)N2c2ccccc2)cc1COc1ccccn1 (stereo not given),-,-,-,-
CC1CCCN(C(=O)COC(=O)CNC(=O)c2sc3ccccc3c2Cl)C1 (stereo not given),-,-,-,-
COc1ccc(Cc2nc(-c3ccc(-n4cccc4)cc3)no2)cc1OC,11.4,-,-,-
C=CCC[C@H](Cc1ccc(F)cc1)C(=O)OC[C@@H](NC(=O)[C@H](CC=C)CC(=O)NCCO)C(C)(C)C,-,-,-,-
CC1CCc2c(sc3nc(C(C)(C)C)nc(N4CCN(C(=O)CCl)CC4)c23)C1 (stereo not given),46,-,-,72
CC(C)CN(C(=O)CN(C)CC(=O)Nc1ccc(Cl)c(C(F)(F)F)c1)c1c(N)n(CC(C)C)c(=O)[nH]c1=O,-,-,-,-
C=CCn1c(O)c(N=NC(=O)CNC(=O)Cc2ccccc2)c2ccccc21,11,-,-,-
O=C(c1cnccn1)N(Cc1cccs1)C1(C(=O)NC2CCCCC2)CCCCC1,-,-,-,-
Cc1ccccc1C(=O)c1c[nH]c(C(=O)NCc2ccco2)c1,-,-,-,-
SMILES,HTR5A ag ctr,MOR-DOR inv ag,HTR5A inv ctr,MOR-DOR ag
CC1CC(C)CN(C(=O)CSc2nc(Cc3cccs3)nc3ccccc23)C1 (stereo not given),12,-,-,-
CCc1c(C)nc2ncnn2c1N1CCCC(C(=O)Nc2ccc(NC(C)=O)cc2)C1 (stereo not given),13,-,-,-
CC1(c2ccc3noc(-c4cccc(F)c4)c3c2)OCCO1,10.6,-,-,-
OC(CNCCc1ccccc1)COc1ccc(OCC(O)CNCCc2ccccc2)cc1 (stereo not given),-,-,-,-
COc1ccccc1C(=O)NNC(=O)C1CC=CCC1 (stereo not given),-,-,-,-
COc1ccc(C(C)=O)cc1CN1C(=O)NC(c2ccccc2)(c2ccccc2)C1=O,-,-,-,-
C/C(=N/Nc1ccc([N+](=O)[O-])cc1)c1c[nH]c2ccccc12,-,-,29.9,-
Cc1ccc(S(=O)(=O)Nc2nc(C)c(C(=O)Nc3ccccc3)s2)cc1,-,-,-,-
CCC(CC)c1nnc(NC(=O)CC(C)c2ccccc2)s1 (stereo not given),12,-,-,-
Cc1cccc(C(=O)NNC(=O)c2ccccc2C)c1,-,-,-,-
Cc1ccc(C(NC(=O)Nc2ccccn2)C(Cl)(Cl)Cl)cc1F (stereo not given),12.2,-,-,-
O=C(CSc1ccc(Cl)cc1)NN=C1CCCCCC1,12,-,-,-
COc1ccc(OCCN2CCCC2)cc1Nc1nnc(Cl)c(Nc2ccccc2S(C)(=O)=O)n1,-,-,-,-
